An excerpt weighted towards active compounds, which were near 7% of everything screened.
IL-1B inflam inh: inhibitors of inflammasome signaling (IL-1 beta secretion). AID 743279. THP-1 LPS/ATP IL-1B secretion, AlphaLISA, 16 h; hits give low values. activity change, % at 57.5 µM. 360,000 tested, 4.7% active; in the data active = activity change below about -50%; inconclusive = mostly about -30% to -49%; note: % is set by controls: 0 for no effect and ±100 for the full control effect
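THP-1 cells pretreated 1 hr with compounds (up to 57.5 uM final), then stimulated with LPS (250 ng/mL final) plus ATP (1.25 mM final); secreted IL-1B measured by AlphaLISA after 16 hr, decreased signal indicating inhibition.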
DRD3 agonist: agonists of human D3 dopamine receptor. P35462. D3R DiscoveRx beta-arrestin cells, luminescence, 90 min. max activation, %. 410,000 tested, 0.58% active; in the data active = max activation above about 30%; note: 0% is about no effect
Target sequence (P35462 whole entry, looked up): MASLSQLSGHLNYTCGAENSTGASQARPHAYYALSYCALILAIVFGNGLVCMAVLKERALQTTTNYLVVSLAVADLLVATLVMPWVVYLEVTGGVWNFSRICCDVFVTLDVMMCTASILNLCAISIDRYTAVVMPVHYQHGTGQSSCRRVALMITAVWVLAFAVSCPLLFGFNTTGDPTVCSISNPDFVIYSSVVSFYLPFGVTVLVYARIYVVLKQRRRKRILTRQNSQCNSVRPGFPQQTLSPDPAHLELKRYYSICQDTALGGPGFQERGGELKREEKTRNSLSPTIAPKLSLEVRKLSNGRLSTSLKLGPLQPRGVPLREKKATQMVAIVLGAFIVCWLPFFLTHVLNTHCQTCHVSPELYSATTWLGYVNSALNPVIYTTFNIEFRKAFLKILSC
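Cells at 1500/well, incubated overnight, then treated with pinned compounds (dopamine as control) for 90 min at 37 degrees C. DiscoveRx reagent added for 30 - 60 minutes at room temperature; luminescence read.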
a7 integrin act: integrin-mediated muscular dystrophy alleviation activation; alpha7betagal myoblasts, beta-gal FDG fluorescence, 48 h; Potency, µM (top dose mostly 38.3 µM), for inactives: top-dose activation, actives largely listed as activators; 350,000 tested, 0.064% active; AID 624291;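 note: potency is the fitted concentration of half-maximal effect; 100% = response of the positive control SU9516; nearly all actives have a fitted effect of over 60% in size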
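Alpha7betagal+/- myoblasts (passage 13) were plated 16-24 hr, then exposed to compounds (1:260 dilution of DMSO stock) for 48 hours at 37C. After MPER lysis, β-galactosidase reporter activity was read as FDG fluorescence (ex 480/em 540) after 30 minutes.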
ATXN2 expr inh: ATXN2 expression inhibition. HEK-293 ATXN2-luciferase reporter, luminescence, 24 h. Potency, µM (series often up to 57 µM), without a hit: at the highest dose activity change, negative = inhibition, most hits filed as inhibitors. 360,000 tested, 0.72% active; note: potency is the fitted concentration of half-maximal effect; % is set by controls: 0 for no effect and ±100 for the full control effect; nearly all actives have a fitted effect of over 55% in size
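qHTS (up to 57 uM final) was run with 24 h compound exposure of reporter cells at 37 °C. Each well was multiplexed: SteadyGlo luminescence measured ATXN2-luciferase expression after a fluorogenic Gly-Phe-AFC viability readout (25 uM final).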
DRD3 antagonist: blocks the human D3 dopamine receptor; max response, negative = inhibition, %; D3R cells, DiscoveRx beta-arrestin luminescence, antagonist mode; hits give low values; 360,000 tested, 2.5% active; in the data active = max response below about -50%; inconclusive = no clear call, values can overlap the other calls; note: % is set by controls: 0 for no effect and ±100 for the full control effect
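Cells plated overnight at 1500 cells/well, then exposed to library compounds with dopamine controls for 90 minutes at 37 degrees C. DiscoveRx reagent added for 30–60 minutes at room temperature; luminescence read, quantitative HTS format.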
S2 tox: reduces viability in counter-screen for ATXN expression inhibitors | S2 cells (HEK-293 line with an ATXN2-luciferase reporter) viability, CellTiter-Fluor protease fluorescence, 24 h | Potency, µM (titrated, usually from 56.7 µM), hits mostly cytotoxic | 400,000 tested, 0.49% active; note: potency is the fitted concentration of half-maximal effect; nearly all actives have a fitted effect of over 40% in size
An asterisk follows results filed as active; i = inactive; ? = inconclusive; / = no result given; [ ] = dose if it differs, or a comment. Unless noted, calls come from the whole dose curve; as a rule, active = well fitted curve in the direction sought with a large enough effect; inconclusive = small, poorly fitted or top-dose-only effect, or another doubt; inactive = no such curve, though single readings can be large; an effect the other way counts as inactive or inconclusive.

SMILES | IL-1B inflam inh | DRD3 agonist | a7 integrin act | ATXN2 expr inh | DRD3 antagonist | S2 tox
COCCNCC1C(Oc2ccc(Cl)cc2)C(=O)N1c1ccccc1C (stereo not drawn) | -17 | -8 | -38% | -31%[11.3 µM] | 3 | i
O=C(Nc1nnc(S(=O)(=O)N2CCCC2)s1)c1ccccc1F | -59* | 1 | 19% | 15% | -11 | i
CCCCCCCCC#Cc1nc(C)ccc1OC | 23 | 65* | -5% | 0% | 15 | i
O=C(COc1cccnc1[N+](=O)[O-])Nc1cccc(S(=O)(=O)N2CCOCC2)c1 | -8 | 2 | -2% | / | 13 | i
Cc1cc(C(=O)NP(=O)(N2CCOCC2)N2CCOCC2)c(C)n1-c1ccc(Br)cc1 | 5 | 3 | 1% | -3% | -8 | i
CCn1c(SCC(=O)NCCOC)nc2sc3c(c2c1=O)CCCC3 | 9 | 1 | -26% | -4% | -11 | i
CCCNC(=O)C(Cc1ccccc1)NC(=O)c1ccccn1 (stereo not drawn) | 1 | -7 | -23% | 4% | -56* | i
CCc1nc(NCc2ccccn2)c2oc3ccccc3c2n1 | -68* | 5 | -51% | -24% | 25 | i
Cc1cc2c(cc1C)CSC(c1ccc3ccccc3c1O)SC2 | 19 | 2 | 11% | -17% | -10 | i
C/C(=N\Nc1nc2ccccc2[nH]1)c1ccc(N2CCOCC2)cc1 | -96* | 5 | -10% | -1% | 4 | ?
COc1cc(NC(=O)C[n+]2ccc(C(=O)c3ccccc3)cc2)cc(OC)c1 | -21 | -20 | 5% | -5% | -72* | i
CCCCc1nn2c(=O)cc(COC(=O)c3cccc(NC(=O)c4cccs4)c3)nc2s1 | / | -5 | / | -4% | / | i
O=C(Nc1ccccc1F)c1cc2c(s1)-c1ccccc1S(=O)(=O)C2 | 4 | 1 | 22% | -10% | -5 | i
CN(C)c1cccc(-c2cc(Nc3ccc(C(C)(C)C)cc3)ncn2)c1 | 0 | 2 | / | 25% | -55* | i
Nc1ccc(Sc2ccc([N+](=O)[O-])cc2)cc1 | -70* | -3 | 2% | / | -14 | i
CC(C)OCCCNS(=O)(=O)c1ccc2ccccc2c1 | 12 | -1 | 10% | -8% | 18 | i
Cc1ccc2[nH]c3c(c2c1)CCCC3C(N)=O (stereo not drawn) | 33 | -1 | 12% | -2% | -8 | i
CC(NC(=O)Nc1cccc(Cl)c1)C(c1cccs1)N1CCCC1 (stereo not drawn) | -54* | -13 | 3% | -21% | ? | i
CC(C)(C)OC(=O)[C@H](Cc1ccccc1)NC(=O)c1[nH]cnc1C(=O)Nc1ccccc1F | ? | 3 | -60% | ? | -20 | 18µM*
COc1cccc(C2C3=C(N=c4s/c(=C\c5ccc(O)cc5)c(=O)n42)c2ccccc2CC3)c1OC (stereo not drawn) | 16 | 6 | -17% | 6% | -1 | i
O=C(N/N=C/c1ccc(O)c(O)c1)C1CC1 | 26 | 5 | 11% | / | -4 | i
CCCCCc1cc(=O)oc2c(C(CCN3CCCC(C)C3)c3ccc4c(c3)OCO4)c(OC)cc(OC)c12 (stereo not drawn) | -54* | -32 | -31% | ? | 0 | /
CC(C)[C@@H]1NC(=O)c2cc([N+](=O)[O-])cc(I)c2NCCC[C@@H](C(N)=O)NC(=O)[C@H](CO)NC1=O | 0 | 9 | 38% | 12% | 22 | ?
O=C(NN=Cc1c(F)cccc1F)c1ccccc1NS(=O)(=O)c1cccs1 | -8 | -22 | 0% | -8% | -5 | i
C#CC1(NC(=S)Nc2cccc(OC)c2)CCCCC1 | 15 | 3 | -6% | / | 33 | i
SMILES | IL-1B inflam inh | DRD3 agonist | a7 integrin act | ATXN2 expr inh | DRD3 antagonist | S2 tox
COC(=O)c1cccc(NC(=O)CC2C(=O)NCCN2C(=O)Nc2cc(C)cc(C)c2)c1 (stereo not drawn) | -62* | 8 | -2% | 3% | 10 | i
N#Cc1ccc(/C=C/C(=O)c2ccc3c(c2)OCO3)cc1 | -69* | -1 | 11% | / | ? | ?
C=CCN(CC=C)Cc1cc(=O)oc2cc(OC)c(Cl)cc12 | -22 | 5 | / | -3% | 15 | i
Cc1cc(C)cc(NC(=O)CSc2nnc(CNC(=O)c3c(F)cccc3Cl)o2)c1 | / | -7 | / | / | / | /
C[C@H](CO)N1C[C@H](C)[C@@H](CN(C)C(=O)Nc2ccccc2)Oc2ncc(C#CC3CCCCC3)cc2C1=O | ? | -3 | -13% | -5% | -3 | ?
Cc1ccc2nc(N/N=C/c3ccccc3C#N)nc(-c3ccccc3)c2c1 | -73* | 3 | 7% | -16% | -9 | i
CCOC(=O)c1cc(-c2ccccc2)sc1NC(=O)C(C)N1C(=O)c2ccccc2C1=O (stereo not drawn) | -53* | 3 | 20% | -14%[11.3 µM] | 0 | i
CN(CC(=O)Nc1sccc1C#N)Cc1ccccc1 | 17 | 2 | 21% | 6% | -14 | ?
COc1ccc(CNCc2cc(OC)ccc2OC)cc1 | -8 | -10 | -36% | / | 1 | i
O=C(NC1CCCCC1)N1CCC(n2c(=O)[nH]c3ccccc32)CC1 | -4 | -7 | -4% | -16% | 0 | i
COc1ccc(C2CC(=O)c3cnc(Nc4cc(C)cc(C)c4)nc3C2)cc1 (stereo not drawn) | -9 | 49* | -25% | 1% | -10 | i
CN(C)S(=O)(=O)c1cccc(CNCC2COc3ccccc3O2)c1 (stereo not drawn) | 20 | 31* | -34% | -6% | ? | i
O=C(O)C1CCCCC1C(=O)Nc1ccccc1Cl (stereo not drawn) | 84 | 13 | -3% | -2% | 24 | i
O=C(NC1CC2CCC(C1)N2Cc1ccccc1)c1ccccc1Cl (stereo not drawn) | -29 | -18 | 6% | -9% | -89* | i
Cc1cc(OCc2cc(C(=O)N(C)CCc3cnn(C)c3)no2)cc(C)c1Cl | -59* | -2 | 10% | 16% | -20 | i
CCN(CC)C(=O)N1CCC(NC(=O)Cc2ccccc2)CC1 | 0 | -4 | 4% | 7% | -23 | i
Cc1cc(Br)cn2c(Cc3ccccc3)c(-c3cccc(Br)c3)nc12 | 7 | -12 | / | 11% | -51* | i
O=C(c1ccc(Cl)cc1)C(CN1CCCC1)c1ccccc1 (stereo not drawn) | -98* | -7 | -37% | / | ? | /
CC(C)(C)C(=O)NNC(=O)c1cc(C(C)(C)C)nn1Cc1ccccc1 | 17 | 0 | 2% | 116% | -27 | i
CN(C)CCCn1cnc2c(c1=N)C(c1ccccc1)c1ccc3ccccc3c1O2 (stereo not drawn) | -10 | 3 | -60% | / | -24 | ?
